# According to PubChem BioAssay (NCATS):
# Inconclusive results are not listed. A call without a number means that no potency is given here. Values without a mark were called inactive. Activity calls are given as the source filed them. Calls come from the whole dose curve; as a rule, active = well fitted cell-killing curve with a large enough effect; inconclusive = small, poorly fitted or top-dose-only effect, or effect the other way; inactive = flat fitted curve, though single readings scatter.
# System: SKOV3
# Experiment: Primary qHTS to identify gynecologic anti-cancer compounds using libraries of approved drugs and bioactive compounds (AID 1345084); note: nearly all actives have a fitted effect of over 55% in size
# Details: Gynecologic cancer cell panel viability, ATPlite luminescence, 48 h; series mostly up to 57.5 µM
# Summary of the method: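 Measured: luminescence after ATPlite addition (15 min, RT). Exposure: 48 h, 37 C, 5% CO2.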
SMILES,Potency,"activity change, negative = cytotoxicity"
CC(C)=CCC/C(C)=C/CO[C@@H]1O[C@H](CO[C@@H]2OC[C@](O)(CO)[C@H]2O)[C@@H](O)[C@H](O)[C@H]1O,inactive,–
C[C@]1(OC(=O)/C=C/c2ccc(O)cc2)C[C@@H](O)[C@]2(O)C=CO[C@@H](O[C@@H]3O[C@H](CO)[C@@H](O)[C@H](O)[C@H]3O)C12 (stereo partly drawn),inactive,–
CC[C@H]1OC(=O)[C@H](C)C(=O)[C@H](C)[C@@H](OC2O[C@H](C)C[C@H](N(C)C)[C@H]2O)[C@@H](C)C[C@@H](C)C(=O)/C=C/[C@]1(C)O (stereo partly drawn),inactive,–
CC1(C)[C@@H]2CC=C(CO[C@@H]3O[C@H](CO[C@@H]4OC[C@H](O)[C@H](O)[C@H]4O)[C@@H](O)[C@H](O)[C@H]3O)[C@H]1C2,inactive,–
COc1cc(O)cc(C)c1C(=O)O[C@H]1[C@@H](O)[C@@H](n2ccc(=O)[nH]c2=O)O[C@@H]1CO,inactive,–
CCC1OC(=O)C(C)CC(C)C(=O)/C(C)=C/C(C)C(=O)/C=C/C1(C)O (stereo not drawn),inactive,–
CC(C)CC(=O)O[C@@H]1O[C@H](CO)[C@@H](O[C@H]2O[C@H](C)[C@@H](N[C@H]3C=C(CO)[C@@H](O[C@H]4O[C@H](CO)[C@@H](O[C@H]5O[C@H](CO)[C@@H](O[C@H]6O[C@H](CO)[C@@H](O)[C@H](O)[C@H]6O)[C@H](O)[C@H]5O)[C@H](O)[C@H]4O)[C@H](O)[C@H]3O)[C@H](O)[C@H]2O)[C@H](O)[C@H]1O,–,18.6% [at 11.6 µM]
CC1=CCC[C@@H]2[C@@](C)(CCc3ccoc3)[C@H](C(=O)O)CC[C@@]12C,inactive,–
CCN(CCN(C)C)C(=O)CNCc1cc(C(N)=O)ccn1,inactive,–
O=C(NCC(=O)N1CCCC1)Nc1ccc2ccccc2c1,inactive,–
NCCCCN(Cc1nc2ccccc2[nH]1)[C@H]1CCCc2cccnc21,inactive,–
C[C@@H]1O[C@@H](O[C@@H]2[C@@H](O)[C@H](O[C@H]3[C@H](O[C@H]4CC[C@@]5(C)C(CC[C@]6(C)C5CC=C5[C@@H]7CC(C)(C)CC[C@]7(C(=O)O[C@@H]7O[C@H](CO)[C@@H](O)[C@H](O)[C@H]7O)CC[C@]56C)C4(C)C)O[C@H](C(=O)O)[C@@H](O)[C@@H]3O)OC[C@H]2O)[C@H](O)[C@H](O)[C@H]1O (stereo partly drawn),–,20.4% [at 11.6 µM]
O=C(O)C[C@H]1CCC(=O)[C@@H]1C/C=C\CCO,inactive,–
CC(/C=C/C=C(\C)C(=O)O[C@@H]1O[C@H](CO[C@@H]2O[C@H](CO)[C@@H](O)[C@H](O)[C@H]2O)[C@@H](O)[C@H](O)[C@H]1O)=C\C=C\C=C(C)\C=C\C=C(/C)C(=O)O[C@@H]1C[C@](O)(C(=O)O)C[C@@H](O)[C@H]1OC(=O)/C=C/c1ccc(O)c(O)c1,–,3.61% [at 11.6 µM]
COc1cc(CC2COC(c3ccc(OC4OC(CO)C(O)C(O)C4O)c(OC)c3)C2CO)ccc1O (stereo not drawn),inactive,–
CCC(C)/C=C(C)/C=C/C1=CC2=C(Cl)C(=O)C(C)(O)C(=O)C2(O)C(OC)O1 (stereo not drawn),inactive,–
C=C1C[C@H](O)[C@@H](O)[C@@]2(C)C1[C@@H](O)[C@H]1OC(=O)C3[C@@H](C)[C@@H](O)[C@H](O)C2[C@]31C (stereo partly drawn),inactive,–
COc1ccc(/C=C/C(N)=O)cc1OC,inactive,–
CC(=O)/C=C/[C@H]1[C@](C)(O)[C@@H](O)[C@H](O)C2C(C)(C)CCC[C@@]21C (stereo partly drawn),inactive,–
CC(=O)OC/C(=C/C(=O)O)CC[C@@H]1C(C)=CC(=O)[C@@H]2C(C)(C)CCC[C@@]12C,inactive,–
CC1=CCC[C@@H]2[C@](CCc3ccoc3)(C(=O)O)[C@H](C)CC[C@@]12C,inactive,–
CC(=O)c1ccc(O[C@@H]2O[C@H](CO[C@@H]3OC[C@@H](O)[C@H](O)[C@H]3O)[C@@H](O)[C@H](O)[C@H]2O)cc1,inactive,–
C=C(C)C(O)COc1ccc(CC(=O)O)cc1 (stereo not drawn),inactive,–
N#Cc1cccc(-c2c[nH]c3ncnc(N4CCOCC4)c23)c1,inactive,–
On1ncc(C2CCNCC2)c1-c1cccc(-c2ccccc2)c1,inactive,–
COCC1OC(OC(C)(C)C2CCC3(C)C=C(C4CCC5C4(C)CC(O)C4OC(C(C)(C)O)CCC45C)CCC3O2)C(NC(C)=O)C(O)C1O (stereo not drawn),inactive,–
CC1CC(=O)C2C(O)(C1)CC(O)C13OC1c1c(O)cccc1C(=O)C23O (stereo not drawn),inactive,–
Cc1cccc(NC(=O)CN2CCC(c3ccccn3)CC2)c1,inactive,–
